About 83,000 compounds went through this panel and 20% of them were active in at least one assay; those are over-represented in the sample as a whole.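 Growth was measured after 48 h exposure to one concentration of compound in 96-well plates. Values under 10 count as active.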 Unmarked numbers belong to inactive results. Calls of active or inactive are those of the source.

The values below come from PubChem BioAssay (NCI).

Common to all, as to experiment: NCI-60 one-dose screen, 48 h (100 = growth as untreated, 0 = no growth, -100 = all killed)
Experiment [1] concerns DU-145 prostate. The settings on record: 10 µM unless noted.
Experiment [2] relates to K-562 leukemia. The note with it: 10 µM unless noted.
The test system of experiment [3] is MALME-3M melanoma. The note with it: 10 µM unless noted.
Experiment [4] relates to MDA-MB-231 breast. The note with it: 10 µM unless noted.
Experiment [5] has as its system RXF 393 renal. The settings on record: 10 µM unless noted.
The subject of experiment [6] is SF-268 CNS. The note with it: 10 µM unless noted.
Experiment [7] has as its system SF-295 CNS. The settings on record: 10 µM unless noted.
In experiment [8] the test system is SF-539 CNS. The settings on record: 10 µM unless noted.
The test system of experiment [9] is UACC-257 melanoma. The note with it: 10 µM.
Experiment [10] deals with M14 melanoma. The settings on record: 10 µM unless noted.

For the compound `C#CCOc1ccc(C(Nc2ccc(Cl)cc2)c2nnnn2C2CCCCC2)cc1` (stereo not given), the growth is 93.8% in [1]; 82.2% in experiment [2]; 98.8% in experiment [3]; 76.9% in experiment [4]; 87% in [5]; 80.2% in experiment [6]. In addition, the growth is 74.5% in [7], 98.6% in [8], 86.2% in experiment [9] and 99.4% in experiment [10].

Take `O=C(Nc1ccc(-c2nc(-c3cccc(O)c3)c(-c3ccnc(Br)c3)[nH]2)cc1)c1ccccc1`: the growth in [1] is 35.5%; in experiment [2] it was 1.18% (active); in experiment [3], 16.9%; in [4], 30.2%; in experiment [5] it was -37.1% (active); in experiment [6] it was 29.2%. Moreover, the growth in experiment [7] was -56.4% (active); in [8] it was 16.6%; in [9] it was 45.8%; in experiment [10], 22.6%.

On to `COc1cc(NC2=C(Cl)C(=O)c3nc(C)ccc3C2=O)cc(OC)c1`, for which the growth in experiment [1] is -93% (active); in experiment [2], 4.73% (active); in [3], -89.4% (active); in [4] it was -28.6% (active); in experiment [5], -97.2% (active); in experiment [6] it was 37%. Also, the growth in experiment [7] is 51.6%; in experiment [8] it was -30.9% (active); in experiment [9] it was -92% (active); in experiment [10], -96% (active).

On to `Cc1ccc(NC(=O)N[C@@H](Cc2cc(F)cc(F)c2)C(=O)NC2C(=O)N3CCC[C@H]3C(=O)N3CCCC[C@H]3C(=O)N[C@@H](C)C(=O)N3C[C@H](C)C[C@H]3C(=O)O[C@H]2C)c(F)c1` (stereo not given in full), for which the growth in [1] was 25.7%; in [2], 20.2%; in experiment [3], 44.3%; in experiment [4] it was 34.6%; in experiment [5], -7.39% (active); in experiment [6], 34.9%. In addition, the growth was 9.62% (active) in experiment [7], 39.2% in experiment [8], 16.9% in experiment [9] and 23% in experiment [10].

As for `CSc1ccc(/C(=N/N=C(N)N)c2ccccc2)cc1`, the growth is 15.2% in [1]; 25.2% in [2]; 50.6% in [3]; 29.5% in [4]; 15.4% in [5]; 53.6% in experiment [6]. Moreover, the growth in experiment [7] is 5.99% (active); in [8], -8.23% (active); in experiment [9], 80.7%; in experiment [10], 9.73% (active).

Take `COc1cc(/C=C/C(=O)c2ccc(NC(=O)COc3cccc4cccnc34)cc2)cc(OC)c1OC`: the growth in [1] is 78.1%; in [2], 34.1%; in experiment [3], 70.2%; in experiment [4], 73.7%; in experiment [5], 86.7%; in [6], 81.6%. Moreover, the growth in experiment [7] is 90.8%; in [8], 72.3%; in experiment [9] it was 74.6%; in experiment [10], 91.4%.

Consider `Cc1nn(-c2ccccc2)c2nc(CCl)[nH]c(=O)c12`, for which the growth in experiment [1] is 83.6%; in experiment [2], 19.2%; in [3], 103%; in experiment [4], 88.4%; in experiment [5], 99.2%; in experiment [6], 106%. In addition, the growth is 109% in experiment [7], 36.9% in experiment [8], 97.9% in [9] and 99% in [10].

Turning to `CC1(C)CC[C@]2(C(=O)O)CC[C@]3(C)C(=CCC4[C@@]5(C)C[C@@H](O)[C@@H]6OC(c7cccc([N+](=O)[O-])c7)OC[C@@]6(C)C5CC[C@]43C)C2C1` (stereo not given in full), the growth was 60.1% in experiment [1]; 44.9% in experiment [2]; 86.7% in experiment [3]; 82% in [4]; 85.3% in [5]; 74.6% in experiment [6]. In addition, the growth is 36.8% in experiment [7], 83.7% in [8], 103% in [9] and 72.8% in experiment [10].

Take `O=C1c2c(c3c4cccnc4[nH]c3c3ccc4ccccc4c23)C(=O)N1CCN1CCOCC1`: the growth in [1] is 59.9%; in [2], 37.2%; in [3], 64.4%; in experiment [4] it was 86.8%; in [5], 92.8%; in experiment [6], 58.7%. Also, the growth in [7] is 51.4%; in experiment [8], 55.6%; in experiment [9] it was 84.1%; in experiment [10] it was 47.4%.

In the case of `CCOC(=O)Nc1cccc(-n2cnc3cc(-c4ccc(O)cc4)ccc32)c1`, the growth was 19.7% in experiment [1]; 7.15% (active) in experiment [2]; 77.7% in experiment [3]; 33.7% in [4]; -12.8% (active) in [5]; 38.9% in experiment [6]. For the same compound, the growth in experiment [7] was 14.6%; in [8] it was 4.17% (active); in experiment [9], 83.6%; in experiment [10], 29.6%.

Regarding `Cn1cc(-c2nn3cc(-c4ccncc4)nc3s2)c2cc(Cl)ccc21`, the growth is 74.3% in [1]; -1.66% (active) in experiment [2]; 48.2% in [3]; 73.5% in [4]; 75.9% in experiment [5]; 67.9% in experiment [6]. In addition, the growth in experiment [7] is 35.1%; in [8] it was 82.1%; in experiment [9], 89.1%; in [10], 52.5%.

For the compound `C#CCOc1ccc(C(Nc2ccc(OC)cc2)c2nnnn2C2CCCCC2)cc1` (stereo not given), the growth was 109% in experiment [1]; 94.4% in [2]; 98.5% in [3]; 86.6% in experiment [4]; 114% in experiment [5]; 102% in experiment [6]. The growth was 100% in experiment [7], 104% in [8], 102% in experiment [9] and 97.2% in [10].

Turning to `CCN(CC)CCN1C(=O)c2c(c3c4cccnc4[nH]c3c3ccc4ccccc4c23)C1=O`, the growth in experiment [1] was 54.7%; in [2], 18.7%; in [3], 86.7%; in [4] it was 89.7%; in [5] it was 78.8%; in experiment [6] it was 50.3%. The growth was 35.4% in [7], 76.5% in experiment [8], 98.2% in experiment [9] and 61.1% in [10].
